Measured values published in PubChem BioAssay AID1159580 (chemical genetic matrix, 2015).
The campaign covered roughly 5,500 compounds. About 2,000 (36%) were called active. Roughly 18% stayed inconclusive and do not appear here. Cut-off read from the data, not from the text of the source: active = normalized growth mostly below about 0.91 (no sharp cut-off); inconclusive = no clear call, values can overlap the other calls; inactive = mostly above about 0.92. Some of the results follow.

Assay: chemical genetic growth profiling, strain panel (AID 1159580);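 note: tested at 20 µM; growth read once vehicle control cultures reached saturation at 30 °C; 1 = growth at the plate median or of vehicle wells; lower values mean less growth of the strain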
Conditions: growth OD
[1] = S. cerevisiae deletion strains, locus YDR150W, strain NUM1, hits give low values
[2] = S. cerevisiae deletion strains, locus YGR078C, strain PAC10, hits give low values
[3] = S. cerevisiae deletion strains, locus YMR307W, strain GAS1, hits give low values
[4] = S. cerevisiae deletion strains, locus YNL153C, strain GIM3, hits give low values
[5] = S. cerevisiae deletion strains, locus YNL322C, strain KRE1, hits give low values
[6] = S. cerevisiae deletion strains, locus YPL241C, strain CIN2, hits give low values

Measured: normalized growth

CC#CCOC(=O)c1c(C)nc2sc3c(c2c1N)CCC(O)C3 (stereo not given)
inactive: S. cerevisiae deletion strains, locus YAL040C, strain CLN3, hits give low values 1.06 | S. cerevisiae deletion strains, locus YCL061C, strain MRC1 (second series), hits give low values 0.993 | [1] 0.987 | S. cerevisiae deletion strains, locus YDR363W, strain ESC2, hits give low values 1 | S. cerevisiae deletion strains, locus YER002W, strain NOP16, hits give low values 0.971 | [2] 0.982 | [3] 0.994 | [4] 1.18 | S. cerevisiae deletion strains, locus YNL175C, strain NOP13, hits give low values 0.955 | S. cerevisiae deletion strains, locus YNL197C, strain WHI3, hits give low values 0.967 | S. cerevisiae deletion strains, locus YNL224C, strain SQS1, hits give low values 0.971 | [5] 0.982 | S. cerevisiae deletion strains, locus YOR083W, strain WHI5 (second series), hits give low values 0.891 | [6] 0.99

CC1(C)CC2C1(O)CCC1(C)C=CC(O)C21CO (stereo not given)
inactive: S. cerevisiae deletion strains, locus YAL013W, strain DEP1, hits give low values 0.99 | S. cerevisiae deletion strains, locus YBR021W, strain FUR4, hits give low values 1.01 | S. cerevisiae deletion strains, locus YBR229C, strain ROT2, hits give low values 0.995 | S. cerevisiae deletion strains, locus YCL029C, strain bik1, hits give low values 0.975 | S. cerevisiae deletion strains, locus YDL035C, strain GPR1, hits give low values 0.983 | S. cerevisiae deletion strains, locus YDL074C, strain BRE1, hits give low values 1.03 | S. cerevisiae deletion strains, locus YDL101C, strain DUN1, hits give low values 0.998 | S. cerevisiae deletion strains, locus YDL134C, strain PPH21, hits give low values 0.998 | S. cerevisiae deletion strains, locus YDL185W, strain tfp1, hits give low values 0.976 | S. cerevisiae deletion strains, locus YDL192W, strain arf1, hits give low values 0.979 | S. cerevisiae deletion strains, locus YDR101C, strain arx1, hits give low values 1 | [1] 0.987 | S. cerevisiae deletion strains, locus YDR162C, strain NBP2, hits give low values 1.03 | S. cerevisiae deletion strains, locus YDR318W, strain mcm21, hits give low values 0.975 | S. cerevisiae deletion strains, locus YDR388W, hits give low values 0.993 | S. cerevisiae deletion strains, locus YDR502C, strain sam2, hits give low values 1.01 | S. cerevisiae deletion strains, locus YEL061C, strain CIN8, hits give low values 0.992 | S. cerevisiae deletion strains, locus YER110C, hits give low values 0.959 | S. cerevisiae deletion strains, locus YER155C, strain BEM2, hits give low values 0.995 | S. cerevisiae deletion strains, locus YER167W, strain BCK2, hits give low values 0.982 | S. cerevisiae deletion strains, locus YGL078C, strain dbp3, hits give low values 0.994 | S. cerevisiae deletion strains, locus YGL086W, strain mad1, hits give low values 0.969 | S. cerevisiae deletion strains, locus YGL248W, strain PDE1, hits give low values 0.993 | [2] 1.03 | S. cerevisiae deletion strains, locus YGR135W, strain pre9, hits give low values 1.02 | S. cerevisiae deletion strains, locus YGR229C, strain SMI1, hits give low values 1.03 | S. cerevisiae deletion strains, locus YGR252W, strain gcn5, hits give low values 0.995 | S. cerevisiae deletion strains, locus YHR030C, strain SLT2, hits give low values 0.982 | S. cerevisiae deletion strains, locus YHR079C, strain IRE1 (second series), hits give low values 0.988 | S. cerevisiae deletion strains, locus YHR094C, strain hxt1, hits give low values 0.98 | S. cerevisiae deletion strains, locus YHR129C, strain ARP1, hits give low values 0.997 | S. cerevisiae deletion strains, locus YHR200W, strain rpn10, hits give low values 0.984 | S. cerevisiae deletion strains, locus YIL066C, strain RNR3, hits give low values 0.992 | S. cerevisiae deletion strains, locus YIL073C, strain SPO22, hits give low values 0.873 | S. cerevisiae deletion strains, locus YIL125W, strain kgd1, hits give low values 0.976 | S. cerevisiae deletion strains, locus YIR030C, strain dcg1, hits give low values 0.99 | S. cerevisiae deletion strains, locus YJL095W, strain BCK1, hits give low values 1.04 | S. cerevisiae deletion strains, locus YJL134W, strain LCB3, hits give low values 0.992 | S. cerevisiae deletion strains, locus YJL168C, strain set2, hits give low values 0.989 | S. cerevisiae deletion strains, locus YJL187C, strain SWE1 (second series), hits give low values 1 | S. cerevisiae deletion strains, locus YJR043C, strain POL32, hits give low values 0.994 | S. cerevisiae deletion strains, locus YJR075W, strain HOC1, hits give low values 0.988 | S. cerevisiae deletion strains, locus YKL009W, strain mrt4, hits give low values 0.95 | S. cerevisiae deletion strains, locus YKL068W, hits give low values 0.98 | S. cerevisiae deletion strains, locus YKL085W, strain MDH1 (second series), hits give low values 0.976 | S. cerevisiae deletion strains, locus YKL085W, strain MDH1, hits give low values 0.976 | S. cerevisiae deletion strains, locus YKL190W, strain CNB1, hits give low values 0.999 | S. cerevisiae deletion strains, locus YKR001C, strain vps1, hits give low values 1 | S. cerevisiae deletion strains, locus YLR039C, strain RIC1, hits give low values 0.945 | S. cerevisiae deletion strains, locus YLR058C, strain SHM2, hits give low values 0.983 | S. cerevisiae deletion strains, locus YLR102C, strain apc9, hits give low values 0.987 | S. cerevisiae deletion strains, locus YLR262C, strain YPT6, hits give low values 0.936 | S. cerevisiae deletion strains, locus YLR268W, strain sec22, hits give low values 1.02 | S. cerevisiae deletion strains, locus YLR330W, strain CHS5, hits give low values 0.984 | S. cerevisiae deletion strains, locus YLR342W, strain FKS1 (second series), hits give low values 0.994 | S. cerevisiae deletion strains, locus YLR371W, strain rom2, hits give low values 0.969 | S. cerevisiae deletion strains, locus YLR418C, strain cdc73, hits give low values 1.06 | S. cerevisiae deletion strains, locus YML016C, strain PPZ1, hits give low values 0.994 | S. cerevisiae deletion strains, locus YML032C, strain rad52, hits give low values 1.09 | S. cerevisiae deletion strains, locus YML124C, strain tub3, hits give low values 0.988 | S. cerevisiae deletion strains, locus YMR078C, strain ctf18, hits give low values 0.985 | S. cerevisiae deletion strains, locus YMR223W, strain ubp8, hits give low values 0.977 | S. cerevisiae deletion strains, locus YMR263W, strain SAP30, hits give low values 1.01 | [3] 1.08 | S. cerevisiae deletion strains, locus YNL067W, strain RPL9B, hits give low values 1.03 | S. cerevisiae deletion strains, locus YNL128W, strain TEP1, hits give low values 0.996 | [4] 1.03 | S. cerevisiae deletion strains, locus YNL233W, strain BNI4, hits give low values 1.04 | S. cerevisiae deletion strains, locus YNL250W, strain rad50, hits give low values 0.973 | S. cerevisiae deletion strains, locus YNL271C, strain bni1, hits give low values 0.973 | S. cerevisiae deletion strains, locus YNL298W, strain CLA4, hits give low values 0.977 | S. cerevisiae deletion strains, locus YNL307C, strain MCK1, hits give low values 0.999 | [5] 0.981 | S. cerevisiae deletion strains, locus YNR052C, strain pop2, hits give low values 0.963 | S. cerevisiae deletion strains, locus YOL006C, strain TOP1, hits give low values 1.03 | S. cerevisiae deletion strains, locus YOL012C, strain htz1 1.26 | S. cerevisiae deletion strains, locus YOL147C, strain pex11, hits give low values 0.977 | S. cerevisiae deletion strains, locus YOR061W, strain CKA2, hits give low values 0.997 | S. cerevisiae deletion strains, locus YOR069W, strain VPS5, hits give low values 0.994 | S. cerevisiae deletion strains, locus YOR136W, strain idh2, hits give low values 0.984 | S. cerevisiae deletion strains, locus YOR144C, strain elg1, hits give low values 0.984 | S. cerevisiae deletion strains, locus YOR184W, strain ser1, hits give low values 0.965 | S. cerevisiae deletion strains, locus YOR316C, strain cot1, hits give low values 0.991 | S. cerevisiae deletion strains, locus YPL055C, strain LGE1, hits give low values 1.03 | [6] 0.991 | S. cerevisiae deletion strains, locus YPR119W, strain clb2, hits give low values 0.988 | S. cerevisiae deletion strains, locus YPR141C, strain kar3, hits give low values 0.982 | S. cerevisiae deletion strains, locus YPR163C, strain tif3, hits give low values 0.972 | S. cerevisiae deletion strains, locus YPR167C, strain met16, hits give low values 0.994 | S. cerevisiae deletion strains, strain wtn01, hits give low values 1.02 | S. cerevisiae strains, strain wild type, hits give low values 0.993
